Assay results taken from PubChem BioAssay (EPA / NIEHS).
Where “and” joins values, the source holds several entries; their conditions need not be identical. Equal values may be shown once. More than one record can exist for a structure, and the calls need not agree. Calls of active or inactive are those of the source. Rule for the calls: active = hit-call score of the fitted dose curve at least 0.9, where 1 is the maximum; inactive = score below 0.9.

Assays:
[1] = read-out: Monokine induced gamma interferon (MIG), CXCL9 (gene 4283); assay: BSK_KF3CT_MIG: BioMAP Diversity Plus: KF3CT Assay for Monokine induced gamma interferon (MIG) Biomarker Activity (AID 2284248); settings: primary human keratinocytes with fibroblasts
How it was run: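 The assay uses a co-culture of human keratinocytes and foreskin fibroblasts. Measurement occurs 24 hours after dosing, with MIG detected by ELISA and the DMSO control as baseline.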

[2] = read-out: Collagen I, COL1A1 (gene 1277); assay: BSK_hDFCGF_CollagenI: BioMAP Diversity Plus: hDFCGF Assay for Collagen I Biomarker Activity (AID 2284250); settings: primary human foreskin fibroblasts
How it was run: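 Collagen I ELISA, primary human foreskin fibroblasts, 24 h chemical exposure, DMSO = negative control/baseline, positive fitting direction.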

[3] = read-out: Interferon-inducible T-cell alpha chemoattractant (ITAC), CXCL11 (gene 6373); assay: BSK_hDFCGF_ITAC: BioMAP Diversity Plus: hDFCGF Assay for Interferon-inducible T-cell alpha chemoattractant (ITAC) Biomarker Activity (AID 2284251); settings: primary human foreskin fibroblasts
How it was run: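 Measured by ELISA, the chemokine level serves as the endpoint in human skin fibroblast primary cultures 24 h after compound addition. Increases relative to DMSO-treated wells define activity.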

[4] = read-out: Plasminogen activator inhibitor-1 (PAI1), SERPINE1 (gene 5054); assay: BSK_KF3CT_PAI1: BioMAP Diversity Plus: KF3CT Assay for Plasminogen activator inhibitor-1 (PAI1) Biomarker Activity (AID 2284252); settings: primary human keratinocytes with fibroblasts
How it was run: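 Cells (human keratinocytes co-cultured with foreskin fibroblasts) are exposed to test chemical for 24 h. PAI-1 is then measured by ELISA and analysed for signal gain against DMSO.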

[5] = read-out: Interleukin-8 (IL8), CXCL8 (gene 3576); assay: BSK_KF3CT_IL8: BioMAP Diversity Plus: KF3CT Assay for Interleukin-8 (IL8) Biomarker Activity (AID 2284254); settings: primary human keratinocytes with fibroblasts
How it was run: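 ELISA detection of IL-8 from a human skin co-culture, keratinocytes with foreskin fibroblasts, at 24 h following chemical exposure, with gain of signal scored against DMSO controls.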

[6] = read-out: Collagen IV, COL4A1 (gene 1282); assay: BSK_MyoF_CollagenIV: BioMAP Diversity Plus: MyoF Assay for Collagen IV Biomarker Activity (AID 2284247); settings: primary human lung fibroblasts
How it was run: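 Human lung fibroblast system, 24 h chemical exposure. Endpoint: Collagen IV by ELISA, upward fit vs DMSO.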

[7] = read-out: Plasminogen activator inhibitor-1 (PAI1), SERPINE1 (gene 5054); assay: BSK_MyoF_PAI1: BioMAP Diversity Plus: MyoF Assay for Plasminogen activator inhibitor-1 (PAI1) Biomarker Activity (AID 2284256); settings: primary human lung fibroblasts
How it was run: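 Activity reflects increased PAI-1, determined by ELISA and compared with DMSO, in human lung fibroblasts treated for 24 h.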

[8] = read-out: Interleukin-8 (IL8), CXCL8 (gene 3576); assay: BSK_MyoF_IL8: BioMAP Diversity Plus: MyoF Assay for Interleukin-8 (IL8) Biomarker Activity (AID 2284261); settings: primary human lung fibroblasts
How it was run: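 In this multiplexed primary-cell system, fibroblasts from human lung are treated with chemicals, and IL-8 is detected by ELISA at 24 h, with DMSO serving as the negative reference.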

Decorin, DCN (gene 1634) = assay: BSK_MyoF_Decorin: BioMAP Diversity Plus: MyoF Assay for Decorin Biomarker Activity (AID 2284265); settings: primary human lung fibroblasts
How it was run: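 Lung fibroblast cultures, 24 h chemical exposure. Decorin by ELISA, positive fitting direction, DMSO baseline.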

Measured: AC50

Nc1nc(N)nc(-c2ccccc2)n1
inactive: [1] | [2] | [3] | [4] | [5]

Oc1ccc(/C=C/c2cc(O)cc(O)c2)cc1
inactive: [6] | [7] | [8] | Decorin, DCN (gene 1634)

CCOC(=O)C1=NOC(c2ccccc2)(c2ccccc2)C1
inactive: [6] | [7] | [8] | Decorin, DCN (gene 1634)

CCCCC1C(=O)N(c2ccccc2)N(c2ccccc2)C1=O
inactive: [6] | [7] | [8] | Decorin, DCN (gene 1634)

Oc1ccccc1Cc1ccccc1O
inactive: [1] | [2] | [3] | [4] | [5]

CC(C)CCCCCOC(=O)CS
inactive: [6] | [7] | [8] | Decorin, DCN (gene 1634)

CC1=CC=C(C(C)C)CC1
inactive: [6] | [7] | [8] | Decorin, DCN (gene 1634)

Clc1cc(Cl)c(Cl)c(Cl)c1Cl
inactive: [6] | [8] | Decorin, DCN (gene 1634)
active: [7] 31.9 µM

CCCCCCCCCCCC(=O)N(C)CC(=O)O
inactive: [1] | [2] | [3] | [4] | [5]

c1ccc(Nc2cccc3ccccc23)cc1
inactive: [2]
active: [1] 38.9 µM and 33.8 µM | [2] 14.3 µM | [3] 30.1 µM and 30.3 µM | [4] 27.4 µM and 26.5 µM | [5] 31.6 µM and 29.4 µM

CC=C(C)C(C)=O
inactive: [6] | [7] | [8] | Decorin, DCN (gene 1634)

CCOC(=O)C1=NN(c2ccc(Cl)cc2Cl)C(C)(C(=O)OCC)C1 (centres undefined)
inactive: [6] | [7] | [8] | Decorin, DCN (gene 1634)

c1ccc2c(c1)[nH]c1ccccc12
inactive: [6] | [7] | [8] | Decorin, DCN (gene 1634)

O=C1CCCCCCCCCCCN1
inactive: [6] | [7] | [8] | Decorin, DCN (gene 1634)

C=CC(=O)NC(C)(C)C
inactive: [6] | [7] | [8] | Decorin, DCN (gene 1634)

c1ccc2sc(SSN3CCOCC3)nc2c1
inactive: [8] | Decorin, DCN (gene 1634)
active: [6] 14.9 µM | [7] 29.8 µM

CC(C)C(=O)OCCc1ccccc1
inactive: [1] | [2] | [3] | [4] | [5]

CCCCCCC=O
inactive: [6] | [7] | [8] | Decorin, DCN (gene 1634)

C=CC(=O)OCCCCCCOC(=O)C=C
active: [6] 3.31 µM | [7] 34.6 µM
inactive: [8] | Decorin, DCN (gene 1634)

C=C(C)C(=O)OCCCCCCCCCCCC
inactive: [6] | [7] | [8] | Decorin, DCN (gene 1634)

Fc1ccc(Br)cc1
inactive: [6] | [7] | [8] | Decorin, DCN (gene 1634)

Nc1cccc(N)n1
inactive: [6] | [7] | [8] | Decorin, DCN (gene 1634)

CC(CCC(=O)O)(c1ccc(O)cc1)c1ccc(O)cc1
inactive: [1] | [2] | [3] | [4] | [5]
